Bioassay records from PubChem BioAssay.
A selection: hits, their analogues and other compounds. The true share with any hit is near 3.9%.
GDH-TPI counter – GDH-TPI coupling enzyme inhibitors, primary screen, artefact control for M. tuberculosis FBA inhibitor project, biochemical, absorbance, full deck | GDH-TPI coupled enzyme counterscreen, NADH absorbance | AID 588335, 2011 | hit rate 1.2% among 360,000 | inhibition, % at 4.8 µM;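 also: 0% = DMSO wells and 100% = wells lacking the enzyme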
CCHFV vOTU inh – CCHFV vOTU protease inhibitors, primary screen, biochemical, Pep-AMC substrate, fluorescence; Crimean-Congo hemorrhagic fever virus L polyprotein viral ovarian tumor (vOTU) protease …; inhibition, % at 11.5 µM; hit rate 0.55% among 370,000; AID 651958, 2012; also: 0% = vehicle wells with enzyme and 100% = no enzyme wells
FBA Mtb inh – Mtb FBA enzyme inhibitors, primary screen, biochemical, fluorescence, strain H37Rv | inhibition, % at 1 µM | purified M. tuberculosis FBA, fluorescence read-out | hit rate 2.3% among 360,000; in the data active = inhibition above about 27%;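 also: 0% = vehicle and 100% = reference inhibitor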
Target sequence (P9WQA3 whole entry, looked up): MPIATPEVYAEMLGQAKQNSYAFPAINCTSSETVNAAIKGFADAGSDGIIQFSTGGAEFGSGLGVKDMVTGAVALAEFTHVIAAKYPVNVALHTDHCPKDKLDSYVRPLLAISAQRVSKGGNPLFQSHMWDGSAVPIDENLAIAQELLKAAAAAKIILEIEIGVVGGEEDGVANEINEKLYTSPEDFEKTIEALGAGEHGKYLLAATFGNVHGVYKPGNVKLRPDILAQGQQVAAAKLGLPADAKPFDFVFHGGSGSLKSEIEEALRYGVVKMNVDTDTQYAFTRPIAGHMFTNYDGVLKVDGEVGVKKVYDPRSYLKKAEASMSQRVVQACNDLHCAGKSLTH
BH1578 lux ind – inducers of Vibrio cholerae quorum light production without autoinducers, primary screen, BH1578 luxS cqsA deficient, single point; AID 588436, 2011; hit rate 0.16% among 350,000; V. cholerae BH1578 lux reporter, luminescence, 6 h; activation, % at 18.7 µM; in the data active = activation mostly above about 9.7%, no sharp cut-off
Numbers without * were called inactive; i = inactive; . = no result given; + = active, no number. Rule as the data show it, unless noted: active = inhibition above about 30%; inactive = the rest.

SMILES	GDH-TPI counter	CCHFV vOTU inh	FBA Mtb inh	BH1578 lux ind
COc1ccc(C2=NN(CN3C(=O)C(=O)c4ccccc43)C(c3ccc(Br)cc3)C2)cc1 (stereo not drawn)	2	16	4	i
CCCCCC(=O)NC(NC(=S)N1CCOCC1)C(Cl)(Cl)Cl (stereo not drawn)	13	4	0	i
Clc1ccc2c(c1)C1OCCC1C(c1ccco1)N2 (stereo not drawn)	10	-66	69*	i
CCOC(=O)N1CCN(C(=O)Cc2c(C(=O)O)n(C)c3ccccc23)CC1	0	1	3	i
Cc1c(Nc2cc(=O)oc3ccccc23)c(=O)n(-c2ccccc2)n1C	3	3	-5	17*
COC(=O)/C=C/C1=CN(Cc2ccccc2)CCC1=O	61*	8	-2	-1
COC(=O)C(CSCc1ccccc1)NC(=O)CSc1nc(C)cc(=O)[nH]1 (stereo not drawn)	1	-8	-1	i
COc1ccc2oc(-c3ccccc3)c(C(=O)O)c2c1	9	-79	+	0
CCOC(=O)c1cc2c(=O)n3ccccc3nc2n(CCOC)c1=NC(=O)C(C)(C)C	-8	-217	+	0
COc1ccc(-c2nnc(SC)o2)c(OC)c1	-1	10	4	-2
O=C(Nc1ccc(-c2nc3ccccc3[nH]2)cc1)c1ccco1	42*	.	-1	-5
Cc1nn(Cc2n[nH]c(=S)n2Cc2ccccc2)c(C)c1Cl	2	18	-5	-3
CN(C)CCCn1c(N)c(S(=O)(=O)c2ccccc2)c2nc3ccccc3nc21	20	-212	113*	i
Cc1ccc(C)c(N2CCN(C(=O)CCc3nc(-c4ccccc4Cl)no3)CC2)c1	-3	3	1	i
COc1ccc(C(=O)N/N=C\c2ccc(OC)c(COc3ccccc3Br)c2)c(OC)c1	35*	-3	8	0
Cc1c(OCC(=O)N(C)C)ccc2c(-c3ccccc3)cc(=O)oc12	5	2	4	-11
CC(=O)Oc1ccc(-c2cccc(C(=O)N(C)c3ccc(O)cc3)c2)cc1	8	3	5	i
O=C(NCCc1ccccc1)C1CCC(=O)N(CCCN2CCCC2=O)C1 (stereo not drawn)	-1	-17	-1	-1
COC(=O)C(C)Oc1cc(OC(C)C(=O)OC)c2c(C)c(Cl)c(=O)oc2c1 (stereo not drawn)	11	-235	+	0
N#Cc1cc2c(nc1SCC(=O)O)CCCCC2	6	0	-1	0
CCS(=O)(=O)N1CCC(C(=O)Nc2ccccc2OC)CC1	11	0	3	i
COC(=O)c1ccc(-c2nc3ccccc3[nH]2)cc1	19	-248	+	i
COC(=O)c1cccc(Cn2ccc3ccc(-c4ccc5ccn(Cc6cccc(C(=O)OC)c6)c5c4)cc32)c1	.	18	.	.
Cc1cc2oc(=O)c(CC(=O)O)c(C)c2c2occ(C(C)(C)C)c12	18	11	15	i
OC[C@@H]1CN(CCN2CCOCC2)C[C@H](n2cnc3c(Nc4ccccc4)ncnc32)O1	12	-12	0	0
SMILES	GDH-TPI counter	CCHFV vOTU inh	FBA Mtb inh	BH1578 lux ind
CC(C)CC(=O)OC(C)(C)[C@@H]1Cc2c(ccc3ccc(=O)oc23)O1	7	-69	182*	i
CSc1ncccc1C(=O)NCC12CC3CC(CC(C3)C1)C2	-1	-7	-2	-1
O=C(CSc1nc2ccccc2o1)NN=C/C=C/c1ccccc1	.	14	.	.
Cc1nnc(SCC(=O)NC(C)(C)C)n1NCc1ccc(Cl)cc1	-4	-10	-4	-1
CCOC(=O)C1=CN(C)C=C(C(=O)OCC)C1c1ccsc1	9	-261	+	0
CC(=O)OC1COC(OC(C)=O)CO1 (stereo not drawn)	3	-6	2	-1
COc1ccc(C(=O)CCS(=O)(=O)c2ccc(C)cc2)cc1	10	9	1	i
CC(C)OC(=O)c1c(N)n(CCCN2CCOCC2)c2nc3ccccc3nc12	12	-204	147*	0
Oc1c(C(Nc2nccs2)c2ccc(C(F)(F)F)cc2)ccc2cccnc12 (stereo not drawn)	8	1	124*	-1
CCC(=O)Nc1nc(CC(=O)Nc2ccccc2)cs1	-7	-9	3	0
CCOC(=O)c1nnc(-c2cccs2)nc1NC(C)C	31*	2	-5	i
O=c1c2ccccc2ccc2ccccc12	14	22	6	i
O=C(/C=C/c1cccs1)Nc1ccc(S(=O)(=O)Nc2ncccn2)cc1	45*	19	2	0
Cc1ccc(C(=O)NN=Cc2ccc3c(c2)OCO3)cc1	35*	2	0	0
Cc1oc2cc3oc(=O)c(CC(=O)NCCCC(=O)O)c(C)c3cc2c1C	7	-29	6	i
COc1cc(NC(=O)COc2ccccc2[N+](=O)[O-])ccc1NC(=O)c1cccs1	41*	8	0	-1
CN=CC1=C(O)c2ccccc2C1=O	35*	18	2	2
CC(C)(C)c1ccc(-c2cc(C(=O)NNC(=O)Nc3ccccc3)c3ccccc3n2)cc1	19	14	4	i
O=C(Nc1ccccc1C(F)(F)F)c1cc(-c2ccco2)on1	2	1	4	i
CCOP(=O)(C1=C(O)C(=O)C(C(C)(C)C)=CC1=O)c1ccccc1 (stereo not drawn)	3	16	-2	-1
CCOC(=O)CSc1nc2c(sc(=S)n2Cc2ccco2)c(=O)n1-c1ccccc1	33*	-3	-2	0
O=C1CCC(C(=O)OC(C(=O)Nc2cc(Cl)cc(Cl)c2)c2ccccc2)=NN1 (stereo not drawn)	5	-4	-1	i
Cc1ccc(-n2nc(C)c3c(C)c(CCC(=O)Nc4ccc(CN5CCCC5)cc4)c(C)nc32)cc1	14	-10	14	-1
O=C1CCCC2=C1C(c1ccncc1)n1c(nc3ccccc31)N2 (stereo not drawn)	14	-205	+	-1
CNc1oc(-c2ccc(Cl)cc2)nc1C#N	0	-172	+	0
SMILES	GDH-TPI counter	CCHFV vOTU inh	FBA Mtb inh	BH1578 lux ind
N#Cc1c(-c2ccccc2)nc(SCC(=O)N2c3ccccc3Sc3ccccc32)[nH]c1=O	13	33*	2	0
O=C(O)/C(=C\c1cccs1)Sc1nnc(-c2ccc(F)cc2)o1	25	-5	1	-2
Cc1cccn2c(=O)c3cc(S(=O)(=O)c4ccccc4)c(=N)n(Cc4cccnc4)c3nc12	11	-12	4	i
O=C(COC(=O)/C=C/c1ccco1)NCc1ccccc1	-4	-10	0	1
COc1ccc(S(=O)(=O)N2CCN(CC(=O)Nc3ccccc3OC)CC2)cc1	13	6	-8	0
COc1ccc(S[C@]2(C(=O)N3CCOCC3)CC(=O)N(c3ccc(Cl)cc3)[C@@H]2c2ccc(OC)cc2)cc1	.	12	.	.
C(=C\c1ccco1)/C=N/n1cnnc1	51*	15	-8	.
CCc1cc(=O)oc2c3c(cc(OCC(=O)NCc4ccco4)c12)OC(C)(C)CC3	23	.	154*	0
COc1ccc(/C=N/NC(=O)CSc2nnc(CCCc3ccc(OC)c(C)c3)o2)cc1	-5	-6	0	33*
